# Reference: PubChem BioAssay (NCATS)
# Results filed as inconclusive are left out. A call without a number means that no potency is given here. Values without a mark were called inactive. The source made the active and inactive calls. Unless noted, the call rests on the fitted dose curve; in most records, active means well fitted curve in the direction sought with a large enough effect; inconclusive means small, poorly fitted or top-dose-only effect, or another doubt; inactive means no such curve, though single readings can be large; an effect the other way counts as inactive or inconclusive.
# What was measured:
# [1] = qHTS for Inhibitors of Plasmodium falciparum (DD2) proliferation (AID 504314);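 further: parasite DNA measured by SYBR Green fluorescence after red cell lysis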
# Method in brief: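 Normalization used 0.29 uM artemisinin as full inhibition and DMSO as baseline. Parasitized erythrocytes were exposed to compounds for 72 h (37C, 5% CO2), then lysed with saponin/Triton buffer containing SYBR Green I.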
# [2] = qHTS for Inhibitors of Plasmodium falciparum (CP250) proliferation (AID 504320)
# Method in brief: (§1)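 Parasite growth measured as SYBR Green DNA fluorescence (ex 485, em 535 nm) after overnight lysis following 72 h culture at 37 °C, 0.3% parasitemia, 2.5% hematocrit. Values normalized against DMSO and 0.29 uM artemisinin controls, with plate-stack correction.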
# [3] = target: Atrial natriuretic peptide receptor 1 (Homo sapiens) (UniProt P16066); assay: Natriuretic polypeptide receptor (hNpr1) antagonism - Pilot CMLD screen (AID 1347052; calls by dose curve;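 further: HEK293 cells with hNpr1 stimulated by hNppA peptide at 0.1 nM; cGMP level read as GloSensor luciferase luminescence after agonist stimulation; series mostly up to about 9.2 µM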)
# Chain of Atrial natriuretic peptide receptor 1 (Homo sapiens) (P16066 whole entry, looked up): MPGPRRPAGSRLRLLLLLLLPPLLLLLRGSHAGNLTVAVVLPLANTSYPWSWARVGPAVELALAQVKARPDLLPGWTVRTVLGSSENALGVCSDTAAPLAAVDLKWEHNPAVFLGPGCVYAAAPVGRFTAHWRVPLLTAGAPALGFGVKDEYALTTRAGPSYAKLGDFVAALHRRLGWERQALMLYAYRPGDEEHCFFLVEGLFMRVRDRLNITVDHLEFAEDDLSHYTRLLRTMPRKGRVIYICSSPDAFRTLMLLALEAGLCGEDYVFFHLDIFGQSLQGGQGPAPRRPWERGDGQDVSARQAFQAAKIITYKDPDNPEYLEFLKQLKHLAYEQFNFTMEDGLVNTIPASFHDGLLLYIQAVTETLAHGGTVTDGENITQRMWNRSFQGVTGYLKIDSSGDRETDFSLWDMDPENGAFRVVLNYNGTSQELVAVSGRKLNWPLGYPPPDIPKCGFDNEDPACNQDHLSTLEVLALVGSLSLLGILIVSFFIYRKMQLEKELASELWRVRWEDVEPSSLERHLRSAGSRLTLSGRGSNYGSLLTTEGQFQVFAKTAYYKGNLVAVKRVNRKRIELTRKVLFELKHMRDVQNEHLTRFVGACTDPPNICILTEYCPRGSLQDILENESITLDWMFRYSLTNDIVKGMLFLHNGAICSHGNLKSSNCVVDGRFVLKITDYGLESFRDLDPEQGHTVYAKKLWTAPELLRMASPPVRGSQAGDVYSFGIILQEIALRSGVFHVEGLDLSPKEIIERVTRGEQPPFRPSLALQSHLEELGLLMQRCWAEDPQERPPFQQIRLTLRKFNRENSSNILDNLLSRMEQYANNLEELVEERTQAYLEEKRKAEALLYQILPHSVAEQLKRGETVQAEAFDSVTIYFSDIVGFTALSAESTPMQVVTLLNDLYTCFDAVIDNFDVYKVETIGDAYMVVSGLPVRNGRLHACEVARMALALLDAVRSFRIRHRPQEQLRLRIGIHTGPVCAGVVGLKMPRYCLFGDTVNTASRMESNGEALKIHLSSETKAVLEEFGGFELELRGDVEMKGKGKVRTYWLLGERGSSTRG
# [4] = qHTS for Inhibitors of Plasmodium falciparum (GB4) proliferation (AID 504315); further: nearly all actives have a fitted effect of over 50% in size; further: potency means the concentration at half of the fitted maximal effect
# Method in brief: as §1
# [5] = qHTS for Inhibitors of Plasmodium falciparum (7G8) proliferation (AID 504316); further: nearly all actives have a fitted effect of over 65% in size; further: potency means the concentration at half of the fitted maximal effect
# Method in brief: as §1
# [6] = qHTS for Inhibitors of Plasmodium falciparum (HB3) proliferation (AID 504318); further: nearly all actives have a fitted effect of over 60% in size; further: potency means the concentration at half of the fitted maximal effect
# Method in brief: as §1
smiles,measurement,setting,value
COC(=O)CC=C[C@@H](C)[C@@H](C=NO[C@H](C)CN1CCCc2nc(C)c(C)cc21)N[S+](=O)([O-])c1ccc(C)cc1,Potency,[1],inactive
same,Potency,[2],inactive
same,Potency,[3],inactive
COc1cccc([C@@H]2NC(=O)CC=C[C@H](C)[C@H](c3cccc(OC)c3)NC(=O)CC=C[C@H]2C)c1,Potency,[4],inactive
same,Potency,[3],inactive
COC(=O)N[C@@H](C=Cc1ccccc1)C(C(=O)OC)=C(C)NCc1ccccc1,Potency,[4],1.69 µM (active)
same,Potency,[3],inactive
COc1cc(C(CC2=C(c3ccccc3)Cc3ccccc32)NC(=O)C(F)(F)F)cc(OC)c1OC (stereo not given),Potency,[1],inactive
same,Potency,[2],inactive
same,Potency,[3],inactive
CCCCCCCC1=Cc2ccc(F)cc2C(C(C(=O)OC)C(=O)OC)N1C(=O)OC (stereo not given),"activity, negative = inhibition",[1],-0.0199% [at 1.12 µM]
same,Potency,[2],inactive
same,Potency,[3],inactive
COc1cc(CCN2C(=O)NC(c3ccccc3)C(C(C)=O)=C2C)cc(OC)c1OC (stereo not given),Potency,[1],inactive
same,Potency,[2],inactive
same,Potency,[3],inactive
CCCCCCCC1Cc2ccccc2C(C(C(=O)OC)C(=O)OC)N1C(=O)OC (stereo not given),Potency,[1],inactive
same,Potency,[2],inactive
same,Potency,[3],inactive
COC(=O)N[C@@H](c1ccccc1)C(C(=O)OC)C(=O)OC,Potency,[1],inactive
same,Potency,[2],inactive
same,Potency,[3],inactive
CC(C)=CCCC(C)=CCN1C(=O)[C@@]2(C[C@@H](C)C[C@@H](C)O2)c2ccccc21,Potency,[1],inactive
same,Potency,[2],inactive
same,Potency,[3],inactive
C=C(CCN1C=C(C(=O)OCC)C(c2ccccc2)NC1=O)c1ccc(Cl)cc1 (stereo not given),Potency,[4],inactive
same,Potency,[3],inactive
COc1ccc(O[C@H]2C=C[C@@H](c3ccccc3)O[C@H]2COC(=O)CCC(C)=NOC[C@@H](O)COCc2ccco2)cc1,Potency,[1],inactive
same,Potency,[2],inactive
same,Potency,[3],inactive
CC(C)=CCCC(C)=CC=CC1=CC2(C)CC1(C)C(C=C(C)CCC=C(C)C)CC2=O (stereo not given),Potency,[4],inactive
same,Potency,[3],inactive
COC(=O)[C@@H]1CC[C@H](C)[C@@H](c2ccc(C)cc2)N1C(=O)c1ccc(C=NOC[C@@H](O)COCc2ccco2)cc1,Potency,[4],inactive
same,Potency,[3],inactive
CC12C=C(C=Cc3ccc(C(F)(F)F)cc3)C(C)(C1)C(c1ccc(C(F)(F)F)cc1)CC2=O (stereo not given),Potency,[1],inactive
same,Potency,[2],inactive
same,Potency,[3],inactive
C=CC[C@@H]1C=C[C@@H](Oc2ccc(OC)cc2)[C@H](CO)O1,Potency,[4],1.51 µM (active)
same,Potency,[3],inactive
COc1ccc2c3c(c(=O)oc2c1)[C@H]1O[C@](c2ccsc2)(Cc2ccccc21)O3,Potency,[4],1.69 µM (active)
same,Potency,[3],inactive
COC(=O)C1=C(C)N(Cc2ccccc2)C(=NCC2CC2)NC1c1ccccc1 (stereo not given),Potency,[4],1.69 µM (active)
same,Potency,[3],inactive
O[C@H](CC#CCOc1ccccc1)COCc1ccccc1,Potency,[1],inactive
same,Potency,[2],inactive
same,Potency,[3],inactive
COCOc1c2c(c(OCOC)c3c(OCOC)cccc13)C(=NNS(=O)(=O)c1ccc(C)cc1)C1=C2CCCC1,Potency,[1],inactive
same,Potency,[2],inactive
same,Potency,[3],inactive
CC(C)=CCCC(C)=CCN1C(=O)[C@]2(OCCC=C[C@H]2C)c2ccccc21,Potency,[1],inactive
same,Potency,[2],inactive
same,Potency,[3],inactive
COC(=O)[C@H]1O[C@@H](c2cc(OC)c(C)c(OC)c2OCc2ccccc2)[C@H](C)[C@@H]2O[C@]12C,Potency,[4],2.13 µM (active)
same,Potency,[3],inactive
O=S(=O)(CCc1ccccc1)c1nnnn1C1CCCCC1,Potency,[4],inactive
same,Potency,[3],inactive
CCOC(=O)C1(C(=O)OCC)CC2=C(C=CC3=C(C=C2)CC(C(=O)OCC)(C(=O)OCC)C3)C1,Potency,[1],inactive
same,Potency,[2],inactive
same,Potency,[3],inactive
CCCCCCCC1=Cc2ccccc2C(C(C(=O)OC)C(=O)OC)N1C(=O)OC (stereo not given),Potency,[1],inactive
same,Potency,[2],inactive
same,Potency,[3],inactive
COc1ccc2c3c(c(=O)oc2c1)[C@H]1O[C@](CCCCN2C(=O)c4ccccc4C2=O)(Cc2cc(OC)c(OC)cc21)O3,Potency,[4],2.69 µM (active)
same,Potency,[3],inactive
C=C(C(C)=O)C(O)c1ccco1 (stereo not given),Potency,[1],inactive
same,Potency,[2],inactive
same,Potency,[3],inactive
COC(=O)[C@@H]1CC[C@H](C)[C@@H](c2ccc(C)cc2)N1C(=O)c1ccc(C=NO[C@@H](C)c2cn([C@H](CO)Cc3ccccc3)nn2)cc1,Potency,[4],inactive
same,Potency,[3],inactive
CC(C)=CCCC(C)=CCN1C(=O)[C@]2(O[C@H](C)CC3=CCCC32)c2c(Br)cccc21 (stereo not given in full),Potency,[1],inactive
same,Potency,[2],inactive
same,Potency,[3],inactive
COc1cccc([C@@H]2Oc3ccc(OC)cc3C(=O)[C@@H]2OC(=O)N[C@H]2CCCc3ccccc32)c1,Potency,[1],inactive
same,Potency,[2],inactive
same,Potency,[3],inactive
C#CCN1C(=O)[C@]2(OCCC=C[C@H]2C)c2c(Br)cccc21,Potency,[4],inactive
same,Potency,[3],inactive
C=C(CO[C@@H]1C=C[C@@H](c2ccccc2)O[C@@H]1COC)c1ccccc1,Potency,[4],1.51 µM (active)
same,Potency,[3],inactive
C=CCN1c2ccccc2[C@]23CCC(=O)N(CCc4ccccn4)C2=NC(C(=O)OC)=C(C(=O)OC)[C@H]13,Potency,[1],inactive
same,Potency,[2],inactive
same,Potency,[3],inactive
COC(=O)N[C@H](C(C(=O)OC)=C(C)NCc1ccccc1)c1ccccc1,Potency,[1],inactive
same,Potency,[2],inactive
same,Potency,[3],inactive
CCC=C1C(=O)[C@]2(C(=O)c3ccccc3)C[C@H]3CCC(CCC)(C2=O)[C@@]13OC,Potency,[1],inactive
same,Potency,[2],inactive
same,Potency,[3],inactive
COc1ccc2c(c1)O[C@@H](c1ccc3c(c1)OCO3)[C@H](O)C2=O,Potency,[4],inactive
same,Potency,[5],inactive
same,Potency,[6],inactive
same,Potency,[2],inactive
same,Potency,[3],inactive
COC(=O)N1C(c2ccccc2)=Cc2ccccc2C1C1(C(=O)OC)CCCC1=O (stereo not given),Potency,[4],inactive
same,Potency,[5],inactive
same,Potency,[6],inactive
same,Potency,[2],inactive
same,Potency,[3],inactive
CCN1C(=NCCc2cccnc2)N[C@H](CCc2ccccc2)[C@H](C(=O)OC)[C@H]1C,Potency,[4],inactive
same,Potency,[5],inactive
same,Potency,[3],inactive
CC(=O)C1=C(C)N(Cc2ccccc2)C(=O)NC1c1ccc(Br)cc1 (stereo not given),Potency,[4],inactive
same,Potency,[5],inactive
same,Potency,[6],inactive
same,Potency,[2],inactive
same,Potency,[3],inactive
O=C1C2=C(C(=O)c3ccccc31)[C@H]1O[C@](CCCCN3C(=O)c4ccccc4C3=O)(Cc3ccccc31)O2,Potency,[4],1.69 µM (active)
same,Potency,[5],1.69 µM (active)
same,Potency,[6],1.69 µM (active)
same,Potency,[3],inactive
COc1ccc2c(c1)O[C@@H](c1ccc3c(c1)OCO3)[C@H](OC(=O)N[C@H](C)C1CCCCC1)C2=O,Potency,[4],inactive
same,Potency,[5],inactive
same,Potency,[6],inactive
same,Potency,[2],inactive
same,Potency,[3],inactive
